In PubChem BioAssay:
Active and inactive are the calls of the source.

How the values were obtained:
[1] = test system: PRMT1 (protein arginine N-methyltransferase 1); test: PRMT1 binders on small-molecule microarrays, primary screen, biochemical, small-molecule microarray, 635 nm fluorescence (AID 1088); details: small-molecule microarray binding, higher = more signal;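 note: binding of Prmt1 protein to compounds spotted on small-molecule microarray slides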
[2] = yeast growth modulation, basal conditions, primary screen, YJM789 clinical isolate, OD600, 24 h (AID 1089);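 note: growth of clinical yeast isolate S. cerevisiae YJM 789 seeded 1000 cells per well; test concentration not given here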; details: S. cerevisiae YJM789 growth, higher = more signal, called active from +8 up or from −8 down
[3] = fission yeast growth modulation, primary screen, strain 972, OD600, 24 h, no modulator (AID 1090);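 note: basal condition with compound alone and no growth modifier present; test concentration not given here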; details: S. pombe 972 growth, higher = more signal, called active from +8 up or from −8 down
[4] = S. cerevisiae growth modulation with rapamycin, primary screen, strain BY4716, OD600, 96 h (AID 1091); details: higher = more signal, called active from +8 up or from −8 down; note: test concentration not given here
[5] = target: Torsin-1A-interacting protein 2 (Homo sapiens) (UniProt Q8NFQ8); test: LULL1 binders on small-molecule microarray, primary screen, cell lysate, human LULL1 lysate, 635/667 nm fluorescence (AID 1092); details: hLULL1 lysate binding, 635 nm fluorescence, higher = more signal;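 note: probe is lysate of COS7 cells overexpressing human LULL1; score merges per-feature 667 nm fluorescence with signal-to-noise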
[6] = E. coli growth modulation, two-sided OD650, primary screen, E. coli filamentation project, strain DRC41, 24 h (AID 1093); details: OD650, 24 h, higher = more signal, called active from +8 up or from −8 down;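 note: MC1000 strain lacking acrAB efflux and sulA so SOS filamentation is blocked; test concentration not given here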
[7] = small-molecule microarray binders of probe aLefty2, primary screen, biochemical, biotinylated probe, 635/667 nm fluorescence (AID 1094); details: higher = more signal;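 note: score merges spot fluorescence near 667 nm with spot signal-to-noise ratio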
[8] = test system: Noggin (protein binding on small-molecule microarray); test: Noggin binders on small-molecule microarray, primary screen, biochemical, 635/667 nm fluorescence (AID 1095); details: 635 nm fluorescence, higher = more signal;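 note: score merges 667 nm feature fluorescence with signal to noise over triplicate slides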
[9] = target: Neurogenic locus notch homolog protein 3 (Homo sapiens) (UniProt Q9UM47); test: NOTCH3 binders on small-molecule microarray, primary screen, biochemical, 635/667 nm fluorescence (AID 1096); details: NOTCH3 binding, 635 nm fluorescence, higher = more signal
[10] = small-molecule microarray binders of probe aEGFR, primary screen, biochemical, biotinylated probe, 635/667 nm fluorescence (AID 1097); details: higher = more signal;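 note: probe is a biotinylated anti-EGFR antibody binding compounds printed on slides; score combines fluorescence near 667 nm and signal to noise of each spot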
[11] = test system: Plasmodium falciparum Sir2 (PF13_0152, Sir2A); test: pfSir2 binders on small-molecule microarrays, primary screen, biochemical, small-molecule microarray, 635 nm fluorescence (AID 1098); details: small-molecule microarray binding, fluorescence 635 nm; higher = more signal;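 note: score merges spot fluorescence intensity with its signal-to-noise ratio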
[12] = small-molecule microarray binders of probe aDKK1, primary screen, biochemical, biotinylated probe, 635/667 nm fluorescence (AID 1099); details: higher = more signal;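 note: score merges 667nm spot fluorescence with signal to noise across triplicate slides; reference of the scale not given here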
[13] = small-molecule microarray binders of probe aCHRDL2, primary screen, biochemical, biotinylated probe, 635/667 nm fluorescence (AID 1100); details: higher = more signal
[14] = splicing luciferase reporter signal modulators, primary screen, spliceosome inhibition project, cell-based, HEK293, splice +/- reporter (AID 1101); details: luminescence, 24 h, higher = more signal, called active from +8 up or from −8 down;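 note: HEK293 cells carrying a splicing-competent luciferase reporter gene; test concentration not given here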
[15] = target: Fibroblast growth factor 10 (Homo sapiens) (UniProt O15520); test: FGF10 binders on small-molecule microarrays, primary screen, biochemical, small-molecule microarray, 635 nm fluorescence (AID 1102); details: FGF10 binding, fluorescence 635 nm, higher = more signal
[16] = test system: glycogen synthase kinase-3 (GSK3A per assay name; protocol says GSK3B); test: GSK3 binders on small-molecule microarrays, primary screen, biochemical, small-molecule microarray, 635 nm fluorescence, GSK3A (AID 1103); details: small-molecule microarray binding, fluorescence 635 nm; higher = more signal; note: the record names both GSK3A and GSK3B
[17] = target: Epidermal growth factor receptor (Homo sapiens) (UniProt P00533); test: EGFR binders on small-molecule microarrays, primary screen, biochemical, small-molecule microarray, 635 nm fluorescence (AID 1104); details: EGFR binding, higher = more signal;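 note: score merges 667 nm emission intensity with spot signal to noise over triplicate slides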
[18] = target: Follistatin-related protein 3 (Homo sapiens) (UniProt O95633); test: FSTL3 binders on small-molecule microarrays, primary screen, biochemical, small-molecule microarray, 635 nm fluorescence (AID 1105); details: FSTL3 binding, higher = more signal;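 note: score merges emission near 667 nm and signal to noise per printed spot across three slides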
[19] = target: Dickkopf-related protein 1 (Homo sapiens) (UniProt O94907); test: DKK1 binders on small-molecule microarrays, primary screen, biochemical, small-molecule microarray, 635 nm fluorescence scan (AID 1106); details: DKK1 binding, higher = more signal;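 note: score merges emission near 667 nm with signal to noise over three replicate slides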
[20] = test system: Inhibin beta A chain (activin A); test: INHBA (activin A) binders on microarrays, primary screen, biochemical, small-molecule microarray, 635 nm fluorescence scan (AID 1107); details: small-molecule microarray binding, higher = more signal;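 note: mouse activin A protein probed at 4.33 µg/mL on printed slides; score merges bound-protein fluorescence near 667 nm with spot signal-to-noise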

Epidermal growth factor receptor (Homo sapiens), sequence (P00533 whole entry, looked up): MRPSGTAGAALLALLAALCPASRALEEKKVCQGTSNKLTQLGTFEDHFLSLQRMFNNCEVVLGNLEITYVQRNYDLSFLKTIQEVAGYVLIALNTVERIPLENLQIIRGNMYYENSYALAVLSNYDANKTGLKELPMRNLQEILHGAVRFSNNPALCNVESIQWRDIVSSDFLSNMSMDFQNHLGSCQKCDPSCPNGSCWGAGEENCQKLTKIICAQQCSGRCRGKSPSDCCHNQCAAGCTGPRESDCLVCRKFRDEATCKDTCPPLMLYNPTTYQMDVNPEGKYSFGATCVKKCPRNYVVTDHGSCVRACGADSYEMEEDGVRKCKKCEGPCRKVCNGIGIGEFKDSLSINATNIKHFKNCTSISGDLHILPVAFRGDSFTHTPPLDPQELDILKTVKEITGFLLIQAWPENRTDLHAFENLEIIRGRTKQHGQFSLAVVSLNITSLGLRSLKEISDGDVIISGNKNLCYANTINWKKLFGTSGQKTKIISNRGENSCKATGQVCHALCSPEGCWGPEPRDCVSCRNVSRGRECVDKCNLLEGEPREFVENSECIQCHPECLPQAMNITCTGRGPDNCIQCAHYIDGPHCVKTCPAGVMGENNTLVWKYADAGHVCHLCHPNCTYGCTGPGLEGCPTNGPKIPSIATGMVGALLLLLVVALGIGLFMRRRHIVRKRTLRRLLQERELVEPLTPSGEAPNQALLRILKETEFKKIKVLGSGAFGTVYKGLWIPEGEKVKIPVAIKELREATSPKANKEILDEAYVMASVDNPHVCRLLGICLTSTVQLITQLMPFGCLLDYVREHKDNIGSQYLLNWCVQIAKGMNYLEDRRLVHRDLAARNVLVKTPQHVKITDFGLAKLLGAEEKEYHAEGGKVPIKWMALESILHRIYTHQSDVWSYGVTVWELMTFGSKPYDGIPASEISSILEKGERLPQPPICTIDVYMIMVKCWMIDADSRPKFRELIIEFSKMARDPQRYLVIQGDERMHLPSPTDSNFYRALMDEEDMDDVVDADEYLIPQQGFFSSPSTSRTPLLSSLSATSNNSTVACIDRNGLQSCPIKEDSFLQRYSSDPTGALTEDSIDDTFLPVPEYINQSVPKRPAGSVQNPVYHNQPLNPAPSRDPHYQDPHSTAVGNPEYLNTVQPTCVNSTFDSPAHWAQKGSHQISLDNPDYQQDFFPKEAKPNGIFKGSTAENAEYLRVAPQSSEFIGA
Follistatin-related protein 3 (Homo sapiens), sequence (O95633 whole entry, looked up): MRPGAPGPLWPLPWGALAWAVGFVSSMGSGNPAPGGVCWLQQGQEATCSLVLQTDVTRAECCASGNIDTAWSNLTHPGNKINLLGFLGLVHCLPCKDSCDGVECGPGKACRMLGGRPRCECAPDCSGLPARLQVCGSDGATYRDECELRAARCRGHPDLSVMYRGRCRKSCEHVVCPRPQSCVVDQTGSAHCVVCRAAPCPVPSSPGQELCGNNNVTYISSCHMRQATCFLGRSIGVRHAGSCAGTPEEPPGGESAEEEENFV
Fibroblast growth factor 10 (Homo sapiens), sequence (O15520 whole entry, looked up): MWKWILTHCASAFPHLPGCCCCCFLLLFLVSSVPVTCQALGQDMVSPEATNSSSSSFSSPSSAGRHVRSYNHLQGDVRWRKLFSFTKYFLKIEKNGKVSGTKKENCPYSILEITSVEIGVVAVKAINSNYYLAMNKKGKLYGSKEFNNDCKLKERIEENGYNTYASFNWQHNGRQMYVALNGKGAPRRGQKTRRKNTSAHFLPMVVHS
Dickkopf-related protein 1 (Homo sapiens), sequence (O94907 whole entry, looked up): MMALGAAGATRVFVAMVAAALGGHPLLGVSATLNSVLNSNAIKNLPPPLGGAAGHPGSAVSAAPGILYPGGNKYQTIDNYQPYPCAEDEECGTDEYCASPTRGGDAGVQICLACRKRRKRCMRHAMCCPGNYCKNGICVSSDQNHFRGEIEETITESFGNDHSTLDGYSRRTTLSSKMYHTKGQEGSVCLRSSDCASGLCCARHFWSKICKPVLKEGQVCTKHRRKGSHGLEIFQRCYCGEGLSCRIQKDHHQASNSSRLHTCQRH
Torsin-1A-interacting protein 2 (Homo sapiens), sequence (Q8NFQ8 whole entry, looked up): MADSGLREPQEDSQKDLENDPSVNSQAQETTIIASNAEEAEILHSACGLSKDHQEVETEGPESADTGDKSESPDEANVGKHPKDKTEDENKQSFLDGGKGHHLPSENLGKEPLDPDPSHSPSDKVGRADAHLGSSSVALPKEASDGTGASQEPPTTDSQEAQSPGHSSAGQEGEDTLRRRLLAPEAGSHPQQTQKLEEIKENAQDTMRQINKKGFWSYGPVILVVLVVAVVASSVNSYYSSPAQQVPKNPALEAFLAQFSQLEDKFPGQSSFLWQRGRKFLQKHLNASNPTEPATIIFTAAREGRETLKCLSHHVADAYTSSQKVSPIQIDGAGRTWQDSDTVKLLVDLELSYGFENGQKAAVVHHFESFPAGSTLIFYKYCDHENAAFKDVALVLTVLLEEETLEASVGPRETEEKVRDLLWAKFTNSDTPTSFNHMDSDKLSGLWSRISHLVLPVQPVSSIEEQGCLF
Neurogenic locus notch homolog protein 3 (Homo sapiens), sequence (Q9UM47 whole entry, looked up): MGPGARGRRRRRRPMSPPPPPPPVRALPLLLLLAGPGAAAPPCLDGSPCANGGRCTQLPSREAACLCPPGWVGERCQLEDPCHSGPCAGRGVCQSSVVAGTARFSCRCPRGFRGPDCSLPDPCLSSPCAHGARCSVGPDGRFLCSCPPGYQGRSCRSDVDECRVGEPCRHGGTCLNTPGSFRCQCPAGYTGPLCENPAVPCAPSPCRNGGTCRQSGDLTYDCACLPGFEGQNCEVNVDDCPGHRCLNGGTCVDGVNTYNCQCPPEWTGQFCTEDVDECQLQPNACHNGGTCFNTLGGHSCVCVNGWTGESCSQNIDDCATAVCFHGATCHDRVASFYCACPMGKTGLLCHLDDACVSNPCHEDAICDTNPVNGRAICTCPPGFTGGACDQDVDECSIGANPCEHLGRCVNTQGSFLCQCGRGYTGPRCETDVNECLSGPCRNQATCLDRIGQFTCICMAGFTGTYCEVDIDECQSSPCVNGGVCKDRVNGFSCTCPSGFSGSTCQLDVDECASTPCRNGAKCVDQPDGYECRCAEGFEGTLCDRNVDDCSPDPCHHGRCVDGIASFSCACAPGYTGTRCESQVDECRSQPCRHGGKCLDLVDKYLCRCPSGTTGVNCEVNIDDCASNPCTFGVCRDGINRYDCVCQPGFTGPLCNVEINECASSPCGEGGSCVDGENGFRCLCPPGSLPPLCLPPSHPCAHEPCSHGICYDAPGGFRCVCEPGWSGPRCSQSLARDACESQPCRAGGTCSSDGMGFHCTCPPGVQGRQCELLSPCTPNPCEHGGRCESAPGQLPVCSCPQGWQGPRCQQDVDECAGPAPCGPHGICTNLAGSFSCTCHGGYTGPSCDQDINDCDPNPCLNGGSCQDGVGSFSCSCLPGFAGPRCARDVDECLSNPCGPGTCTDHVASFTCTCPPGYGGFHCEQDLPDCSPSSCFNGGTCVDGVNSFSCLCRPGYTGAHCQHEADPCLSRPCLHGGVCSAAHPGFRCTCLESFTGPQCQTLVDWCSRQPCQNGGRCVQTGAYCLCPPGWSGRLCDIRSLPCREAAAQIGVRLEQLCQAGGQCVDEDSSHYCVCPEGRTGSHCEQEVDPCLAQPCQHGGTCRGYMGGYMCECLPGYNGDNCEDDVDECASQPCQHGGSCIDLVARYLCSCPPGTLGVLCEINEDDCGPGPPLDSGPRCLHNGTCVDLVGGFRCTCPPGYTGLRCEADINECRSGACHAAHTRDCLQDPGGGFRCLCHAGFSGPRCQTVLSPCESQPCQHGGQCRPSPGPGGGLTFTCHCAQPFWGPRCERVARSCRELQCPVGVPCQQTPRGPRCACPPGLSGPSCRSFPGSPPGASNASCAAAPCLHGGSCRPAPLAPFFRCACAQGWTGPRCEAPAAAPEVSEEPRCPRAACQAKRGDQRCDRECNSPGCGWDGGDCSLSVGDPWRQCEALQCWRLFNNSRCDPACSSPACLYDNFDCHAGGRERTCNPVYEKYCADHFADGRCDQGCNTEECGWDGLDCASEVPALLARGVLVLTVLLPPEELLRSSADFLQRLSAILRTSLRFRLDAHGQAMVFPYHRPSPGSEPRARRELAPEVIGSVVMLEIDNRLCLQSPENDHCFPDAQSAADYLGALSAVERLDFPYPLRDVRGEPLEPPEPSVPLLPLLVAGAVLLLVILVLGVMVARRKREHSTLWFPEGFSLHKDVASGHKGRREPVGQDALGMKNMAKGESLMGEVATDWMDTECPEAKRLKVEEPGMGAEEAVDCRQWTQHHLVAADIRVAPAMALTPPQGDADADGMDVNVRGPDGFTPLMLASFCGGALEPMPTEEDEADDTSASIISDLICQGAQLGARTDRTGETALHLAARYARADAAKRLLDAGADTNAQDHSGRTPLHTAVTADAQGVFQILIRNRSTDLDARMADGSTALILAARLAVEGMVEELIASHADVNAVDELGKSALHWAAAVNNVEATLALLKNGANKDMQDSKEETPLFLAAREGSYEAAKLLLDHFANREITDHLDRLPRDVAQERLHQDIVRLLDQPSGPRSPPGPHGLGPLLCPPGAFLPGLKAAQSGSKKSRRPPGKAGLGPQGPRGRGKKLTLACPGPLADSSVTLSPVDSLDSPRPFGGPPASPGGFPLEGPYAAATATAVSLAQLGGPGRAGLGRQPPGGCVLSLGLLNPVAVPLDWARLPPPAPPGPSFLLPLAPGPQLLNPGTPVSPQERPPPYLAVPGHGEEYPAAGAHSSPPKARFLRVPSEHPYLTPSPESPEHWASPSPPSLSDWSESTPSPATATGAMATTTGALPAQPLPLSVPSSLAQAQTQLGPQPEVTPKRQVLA

| SMILES | composite z-score [1] | z-score [2] | z-score [3] | z-score [4] | composite z-score [5] | z-score [6] | composite z-score [7] | composite z-score [8] | composite z-score [9] | composite z-score [10] | composite z-score [11] | composite z-score [12] | composite z-score [13] | z-score [14] | composite z-score [15] | composite z-score [16] | composite z-score [17] | composite z-score [18] | composite z-score [19] | composite z-score [20] |
| --- | --- | --- | --- | --- | --- | --- | --- | --- | --- | --- | --- | --- | --- | --- | --- | --- | --- | --- | --- | --- |
| C=CC[C@@]1(C(=O)NCCCOC)N=C(c2ccc(OCCCO)cc2)O[C@@H]1c1ccccc1N=[N+]=[N-] | 1.14 | 0.339 (inactive) | 0.561 (inactive) | -0.441 (inactive) | 3.09 | 1.24 (inactive) | 0.085 | 0.794 | 0.681 | -0.019 | 0.826 | 0.648 | 0.999 | 0.0875 (inactive) | 0.919 | 0.595 | -0.276 | 0.45 | -0.178 | 0.961 |
| CCCCN1CC=CC23O[C@@H]4/C=C\CCCOC(=O)C4[C@H]2C(=O)N(CCO)[C@@H]3C1=O (stereo not given in full) | -0.328 | 0.812 (inactive) | -0.0784 (inactive) | -0.0859 (inactive) | 3.01 | 2.12 (inactive) | -0.212 | -1.03 | -0.968 | -0.385 | 1.77 | -0.356 | 0.644 | -0.817 (inactive) | -1.29 | -0.782 | -1.26 | -1.38 | -1.58 | -0.677 |
| C#CCN([C@@H](Cc1ccccc1)C(=O)OC)[C@@H](/C=C/C1CC1)[C@H](O)Cc1ccccc1 | -0.59 | -0.464 (inactive) | -1.22 (inactive) | -0.0898 (inactive) | 0.209 | -0.807 (inactive) | -0.0051 | 0.0503 | -0.525 | -0.307 | -0.437 | -0.575 | 0.37 | 0.414 (inactive) | -0.496 | -0.489 | -0.473 | -0.494 | -0.185 | 1.49 |
| CCCC=C(CCC)[C@@H](NC(=O)c1cccs1)c1ccc(C(=O)OC)cc1 | -1.88 | -0.0214 (inactive) | 0.598 (inactive) | -0.0964 (inactive) | 0.905 | -0.0658 (inactive) | 1.18 | 0.542 | 0.587 | 0.925 | 0.366 | 1.96 | 0.824 | -0.571 (inactive) | 1.31 | 0.625 | 0.782 | 0.89 | 0.473 | -0.032 |
| O=C1C2C=CC(C(O)C3CC=CCC3)N(Nc3ccccc3)C2C(=O)N1c1ccccc1 (stereo not given) | 1.24 | 0.399 (inactive) | -0.428 (inactive) | 0.662 (inactive) | 3.09 | -1.6 (inactive) | 0.401 | -0.146 | 1.06 | 0.153 | 1.33 | 1.13 | 1.12 | -0.225 (inactive) | 0.154 | 0.466 | 0.303 | 1.03 | 0.333 | 1.68 |
| O=C1O[C@@H](c2ccccc2)[C@@H](c2ccccc2)N2[C@@H](c3ccc(O)cc3)[C@]3(C(=O)Nc4ccc(C#CCCO)cc43)[C@@H](C(=O)N3CCN(c4ncccn4)CC3)[C@H]12 | 1.54 | 2.72 (inactive) | 2 (inactive) | 6.45 (inactive) | 1.04 | 2.07 (inactive) | -0.698 | 1.74 | 1.09 | -0.257 | 1.64 | -1.25 | -1.14 | -0.116 (inactive) | 1.4 | 1.29 | 0.103 | 0.89 | -0.0103 | -0.0153 |
| CCCCNC(=O)c1ccc(C#CC(C)(C)C)c(OC(C)=O)c1 | 1.45 | 0.0582 (inactive) | -5.49 (inactive) | -1 (inactive) | 0.503 | 1.05 (inactive) | -0.159 | 0.0904 | 1.1 | -0.127 | 0.311 | -0.369 | -0.675 | -1.11 (inactive) | 1.11 | 1.04 | 0.841 | 1.44 | 0.689 | 1.12 |
| COc1ccc([Si](C)(C)[C@@H]2[C@@H](CCO)O[C@]3(C(=O)N(Cc4ccccc4)c4ccc(N5C(=O)c6cccc7cccc5c67)cc43)[C@H]2C)cc1 | 0.473 | 0.849 (inactive) | 1.97 (inactive) | 37.1 (active) | 0.984 | 0.89 (inactive) | -0.186 | -0.129 | -0.0162 | -0.177 | 1.42 | 0.0194 | 0.42 | -0.884 (inactive) | -0.231 | -0.642 | -0.0299 | -0.448 | -0.0876 | -0.344 |
| COC(=O)c1c(CC[C@@H](CO)NC(=O)N[C@@H](C)Cn2cc(-c3ccccn3)nn2)oc(C(C)=O)c1C(=O)OC | 1.39 | -0.441 (inactive) | -0.705 (inactive) | 0.198 (inactive) | 1.42 | -0.608 (inactive) | -0.115 | 1.43 | 0.794 | -0.164 | 1.09 | -0.18 | -0.495 | -1.89 (inactive) | 0.563 | 0.0696 | -0.344 | 0.454 | 0.28 | 0.284 |
| COc1ccc([Si](C)(C)[C@@H]2[C@@H](CC(=O)N3Cc4ccccc4C[C@H]3CO)O[C@]3(C(=O)N(Cc4ccc(N5C(=O)c6cccc7cccc5c67)cc4)c4ccccc43)[C@H]2C)cc1 | 1.55 | -0.297 (inactive) | 0.389 (inactive) | 1.39 (inactive) | 1.74 | -0.465 (inactive) | 0.104 | 1.14 | 1.04 | 0.0717 | 0.68 | -0.0502 | -0.0445 | 1.54 (inactive) | 1.31 | 1.27 | 1.2 | 1.24 | 1.12 | 0.772 |
